Assay [1] concerns Wnt5a (protein binding on small-molecule microarray). Kind of assay: Wnt5a binders on small-molecule microarray, primary screen, biophysical, 635/667 nm fluorescence (AID 1142).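 Further: fluorescence read at 667 nm with signal to noise per printed feature.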 The note with it: 635 nm fluorescence, higher = more signal.
Assay [2] is described as follows: cell viability in Huh7 cells, primary screen, cytotoxicity control for HCV replication inhibitor project, CellTiter-Glo luminescence, basal, 48 h (AID 1143).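 Further: Huh7 hepatoma cells carrying a hepatitis C replication reporter with no stimulus; test concentration not given here.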 Conditions: Huh7 HCV replicon, higher = more signal, called active from +8 up or from −8 down. A general note: ATP-based viability assays read luminescence as a measure of living cells.
Assay [3] is described as follows: P. aeruginosa biofilm formation inhibitors, primary screen, PAO1 strain, BacTiter-Glo luminescence, LB-PBS (AID 1144). Conditions: 12 h, higher = more signal.
Assay [4] is described as follows: CREB reporter modulators without forskolin, primary screen, cell-based, PC12, CRE-LacZ reporter, unstimulated (AID 1145). The note with it: no forskolin, luminescence, 4.5 h, higher = more signal, called active from +8 up or from −8 down.
The nature of assay [5]: CREB reporter modulators under forskolin, primary screen, cell-based, PC12, CRE-LacZ reporter, forskolin-stimulated (AID 1146).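 Further: PC12 cells with 6xCRE LacZ reporter stimulated by forskolin 10 µM; beta-galactosidase reporter signal reflecting CREB driven transcription.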 Conditions: luminescence, 4.5 h, higher = more signal, called active from +8 up or from −8 down.
Assay [6] concerns the target Streptavidin (Streptomyces avidinii) (UniProt P22629). Kind of assay: streptavidin binders on small-molecule microarray, primary screen, artefact control for SMM compound annotation, biophysical, 635/667 nm fluorescence (AID 1147).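 Further: signal reflects streptavidin binding to arrayed compounds as a control protein.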 Conditions: streptavidin binding, higher = more signal.
Assay [7] can be described thus: small-molecule binders of probe aInhba, primary screen, biochemical, small-molecule microarray, 635/667 nm fluorescence (AID 1148).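 Further: score merges 667nm spot fluorescence with signal-to-noise for antibody binding to printed compounds.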 The note with it: higher = more signal.
Assay [8] concerns the target Torsin-1A (Homo sapiens) (UniProt O14656). Kind of assay: torsin A binders from cell lysate, primary screen, small-molecule microarray, wild-type, 635/667 nm (AID 1149). Conditions: COS7 hTOR1A-WT lysate, 635 nm fluorescence, higher = more signal.
Assay [9] has the same target. Kind of assay: small-molecule binders of mutant TOR1A in lysate, primary screen, cell lysate, small-molecule microarray, COS7 lysate, 635/667 nm fluorescence (AID 1150).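 Further: score pools 667 nm emission and signal to noise measuring lysate protein binding.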 The note with it: COS7 hTOR1A mutant lysate, 635 nm fluorescence, higher = more signal.
The test system of assay [10] is Sonic hedgehog protein (Shh). Kind of assay: small-molecule binders of Shh protein, primary screen, biochemical, small-molecule microarray, 635/667 nm fluorescence (AID 1151).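 Further: Shh protein binding to compounds spotted on small-molecule microarray slides; score combines spot fluorescence intensity with signal-to-noise across triplicate slides.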 The note with it: small-molecule microarray binding, 635 nm fluorescence; higher = more signal.
The nature of assay [11]: E. coli DRC41 culture turbidity changes, primary screen, E. coli filamentation inducer project, strain DRC41, OD650, 48 h (AID 1152).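 Further: E. coli MC1000 strain DRC41 lacking acrAB efflux pump and sulA.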 Conditions: E. coli DRC41 (acrAB sulA), higher = more signal, called active from +8 up or from −8 down.
Assay [12] in a line: small-molecule binders of probe aLefty1, primary screen, biochemical, small-molecule microarray, 635/667 nm fluorescence (AID 1153).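 Further: score merges spot fluorescence with signal-to-noise ratio from the scanned slide images.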 Conditions: higher = more signal.
A short description of assay [13]: PSAC antagonists in infected red cells, primary screen, cell-based, P. falciparum Indochina, OD700, 1 h (AID 1154). Conditions: P. falciparum Indochina infected RBC osmotic lysis, higher = more signal, called active from +8 up or from −8 down.
Assay [14] can be described thus: PSAC antagonists in infected red cells, primary screen, cell-based, P. falciparum Indochina, OD700, 2 h (AID 1155).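 Further: lysis reports solute entry through the parasite surface anion channel PSAC; channel blockers reduce lysis of infected cells.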 Conditions: P. falciparum Indochina infected erythrocytes, osmotic lysis OD700; higher = more signal, called active from +8 up or from −8 down.
Assay [15] in a line: osmotic lysis modulators in infected erythrocytes, primary screen, PSAC antagonist project, cell-based, P. falciparum Indochina, OD700, 3 h (AID 1156). Conditions: higher = more signal, called active from +8 up or from −8 down.
The nature of assay [16]: PSAC antagonists in infected red cells, primary screen, cell-based, P. falciparum Indochina, OD700, 18 h (AID 1157). Conditions: P. falciparum Indochina infected erythrocytes, osmotic lysis OD700, 18 h; higher = more signal, called active from +8 up or from −8 down.
A short description of assay [17]: modulators of S6 phosphorylation in cells, primary screen, cell-based, A549, cytoblot, luminescence, serum-stimulated (AID 1158).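 Further: serum-stimulated A549 lung adenocarcinoma cells; signal is phosphorylated S6 detected by cytoblot immunostaining with HRP secondary.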 Conditions: A549 phospho-S6 cytoblot, 5 h, higher = more signal.
Assay [18] deals with NADPH oxidase 2 (Homo sapiens) (UniProt P04839). Kind of assay: NOX2-dependent H2O2 signal modulators, primary screen, NOX inhibitor project, cell-based, HEK293-NOX2, PMA-stimulated, Amplex Red fluorescence (AID 1159). Further: test concentration not given here. The note with it: 45 min, higher = more signal, called active from +8 up or from −8 down.
Assay [19] has as its target NADPH oxidase 4 (Homo sapiens) (UniProt Q9NPH5). Kind of assay: NOX4-dependent H2O2 signal modulators, primary screen, NOX inhibitor project, cell-based, HEK293-NOX4, tetracycline-induced, Amplex Red fluorescence (AID 1160). The note with it: 45 min, higher = more signal, called active from +8 up or from −8 down.
The target of assay [20] is NADPH oxidase 5 (Homo sapiens) (UniProt Q96PH1). Kind of assay: NOX5-dependent H2O2 signal modulators, primary screen, NOX inhibitor project, cell-based, HEK293-NOX5, Amplex Red fluorescence (AID 1161). Conditions: HEK293-NOX5, ionomycin, 45 min, higher = more signal.

The source made the active and inactive calls. Unless noted, how the calls were made is not given here.

Sequence of NADPH oxidase 5 (Homo sapiens) (Q96PH1 whole entry, looked up): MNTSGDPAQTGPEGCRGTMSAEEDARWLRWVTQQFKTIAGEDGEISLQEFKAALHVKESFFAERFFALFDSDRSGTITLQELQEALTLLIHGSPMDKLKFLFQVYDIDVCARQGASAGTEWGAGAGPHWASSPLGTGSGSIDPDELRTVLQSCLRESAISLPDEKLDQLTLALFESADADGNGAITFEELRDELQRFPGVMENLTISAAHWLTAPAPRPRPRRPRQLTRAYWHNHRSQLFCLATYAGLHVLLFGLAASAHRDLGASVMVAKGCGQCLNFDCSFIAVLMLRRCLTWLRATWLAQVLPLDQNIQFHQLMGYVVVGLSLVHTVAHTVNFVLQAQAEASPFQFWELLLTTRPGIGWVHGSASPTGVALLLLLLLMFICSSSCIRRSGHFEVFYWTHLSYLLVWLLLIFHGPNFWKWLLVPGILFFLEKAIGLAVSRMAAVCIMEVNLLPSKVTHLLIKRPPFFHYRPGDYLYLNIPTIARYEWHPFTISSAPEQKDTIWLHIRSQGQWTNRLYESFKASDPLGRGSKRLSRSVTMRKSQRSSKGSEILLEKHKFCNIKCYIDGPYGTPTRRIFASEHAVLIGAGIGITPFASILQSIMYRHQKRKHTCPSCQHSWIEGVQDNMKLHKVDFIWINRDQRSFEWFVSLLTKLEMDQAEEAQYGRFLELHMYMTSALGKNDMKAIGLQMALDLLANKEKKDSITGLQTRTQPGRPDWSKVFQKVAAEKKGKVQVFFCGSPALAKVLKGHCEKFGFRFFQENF
Sequence of Streptavidin (Streptomyces avidinii) (P22629 whole entry, looked up): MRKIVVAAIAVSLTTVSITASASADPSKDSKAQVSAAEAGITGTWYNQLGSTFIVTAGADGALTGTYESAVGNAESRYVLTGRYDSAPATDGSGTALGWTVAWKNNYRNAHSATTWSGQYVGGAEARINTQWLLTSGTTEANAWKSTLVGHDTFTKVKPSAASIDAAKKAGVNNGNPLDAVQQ
Sequence of NADPH oxidase 4 (Homo sapiens) (Q9NPH5 whole entry, looked up): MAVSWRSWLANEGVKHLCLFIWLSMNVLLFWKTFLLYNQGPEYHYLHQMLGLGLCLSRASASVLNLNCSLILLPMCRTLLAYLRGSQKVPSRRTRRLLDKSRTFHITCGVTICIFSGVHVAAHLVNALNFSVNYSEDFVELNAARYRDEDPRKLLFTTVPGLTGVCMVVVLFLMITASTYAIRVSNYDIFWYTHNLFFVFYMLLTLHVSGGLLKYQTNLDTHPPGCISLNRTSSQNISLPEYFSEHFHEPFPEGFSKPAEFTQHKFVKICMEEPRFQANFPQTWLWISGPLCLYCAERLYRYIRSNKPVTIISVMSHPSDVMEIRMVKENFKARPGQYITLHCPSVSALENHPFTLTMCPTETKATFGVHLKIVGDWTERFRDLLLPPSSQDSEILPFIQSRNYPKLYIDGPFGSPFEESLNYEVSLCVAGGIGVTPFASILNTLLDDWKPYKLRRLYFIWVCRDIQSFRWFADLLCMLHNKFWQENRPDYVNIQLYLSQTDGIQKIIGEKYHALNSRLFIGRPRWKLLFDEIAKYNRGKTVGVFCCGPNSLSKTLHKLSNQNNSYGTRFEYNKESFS
Sequence of NADPH oxidase 2 (Homo sapiens) (P04839 whole entry, looked up): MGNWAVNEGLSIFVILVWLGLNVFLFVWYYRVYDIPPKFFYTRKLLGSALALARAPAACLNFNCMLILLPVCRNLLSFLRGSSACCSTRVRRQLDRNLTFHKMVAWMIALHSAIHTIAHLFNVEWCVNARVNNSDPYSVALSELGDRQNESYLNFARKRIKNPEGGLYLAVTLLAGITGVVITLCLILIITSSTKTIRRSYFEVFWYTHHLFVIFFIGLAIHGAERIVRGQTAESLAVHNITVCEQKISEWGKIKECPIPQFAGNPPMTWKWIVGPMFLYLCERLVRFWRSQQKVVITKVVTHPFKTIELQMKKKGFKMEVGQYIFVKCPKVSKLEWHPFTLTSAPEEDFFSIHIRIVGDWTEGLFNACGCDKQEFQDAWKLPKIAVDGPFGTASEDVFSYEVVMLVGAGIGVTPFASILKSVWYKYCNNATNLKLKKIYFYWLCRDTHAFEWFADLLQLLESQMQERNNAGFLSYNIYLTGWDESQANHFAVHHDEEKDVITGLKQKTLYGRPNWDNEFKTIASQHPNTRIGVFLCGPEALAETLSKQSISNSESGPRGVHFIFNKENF
Sequence of Torsin-1A (Homo sapiens) (O14656 whole entry, looked up): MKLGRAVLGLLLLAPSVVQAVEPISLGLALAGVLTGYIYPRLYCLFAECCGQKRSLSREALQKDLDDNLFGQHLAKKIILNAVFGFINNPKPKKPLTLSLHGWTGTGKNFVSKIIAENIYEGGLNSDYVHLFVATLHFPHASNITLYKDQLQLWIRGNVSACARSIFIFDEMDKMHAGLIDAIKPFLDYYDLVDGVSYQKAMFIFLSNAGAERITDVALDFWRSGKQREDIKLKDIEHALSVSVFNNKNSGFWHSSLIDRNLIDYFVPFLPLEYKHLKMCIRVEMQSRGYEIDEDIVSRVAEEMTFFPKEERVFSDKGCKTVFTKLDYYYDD

Take `O=C1NC(=O)C2C1C=CC(C(O)c1ccc(F)cc1)N2Nc1ccc(Cl)cc1Cl` (stereo not given): the composite z-score in [1] is -0.166; in [6], -0.346; in assay [7] it was -0.0645; in [8] it was -0.556; in assay [9], -0.348; in assay [10], -0.354. Besides, the composite z-score in assay [12] is -0.017. Moreover, the z-score in [2] is -1.79 (inactive); in [3], -0.762 (inactive); in assay [4], 0.0535 (inactive); in assay [5] it was -0.207 (inactive); in assay [11], -1.89 (inactive); in assay [13], 3.43 (inactive). The z-score in [14] was 0.615 (inactive); in [15] it was -0.695 (inactive); in assay [16] it was 1.22 (inactive); in assay [17] it was 0.0765; in [18], -0.018 (inactive); in [19], -5.68 (inactive). This molecule yielded a z-score in assay [20] of -3.23.

With `C=CCOC(=O)[C@H]1[C@@H]2C(=O)O[C@@H](c3ccccc3)[C@@H](c3ccccc3)N2[C@@H](c2ccc(OCCOC(=O)[C@@H]3C[C@@H]4C(=O)N[C@@H](Cc5ccccc5)C(=O)N4[C@@H]3c3ccc(O)cc3)cc2)[C@]12C(=O)Nc1ccc(I)cc12`, the composite z-score in [1] is 0.305; in assay [6], 0.387; in assay [7], 0.124; in [8], -0.305; in assay [9] it was 0.237; in assay [10] it was 1.93. This molecule displayed a composite z-score in [12] of 0.861. The z-score in [2] was -0.268 (inactive); in [3] it was 0.0872 (inactive); in assay [4], 0.81 (inactive); in assay [5] it was 0.695 (inactive); in [11], -0.402 (inactive); in assay [13], 4.04 (inactive). Besides, the z-score in [14] was 2.18 (inactive); in assay [15], 2.04 (inactive); in assay [16] it was 1.38 (inactive); in [17] it was -0.674; in [18], 0.972 (inactive); in assay [19], -1.15 (inactive). This molecule gave a z-score in assay [20] of 0.885.

With `COc1cccc(C)c1NC(=O)O[C@H]1[C@H](OC(=O)Nc2ccccc2-c2ccccc2)[C@@H](OC(=O)Nc2ccccc2-c2ccccc2)[C@@H](OC)O[C@@H]1CO`, the composite z-score in [1] came to 0.933; in [6], 1; in [7] it was 0.179; in assay [8] it was 0.631; in assay [9] it was 1.23; in assay [10], 0.457. Besides, in [12], the composite z-score turned out to be 0.406. Also, the z-score in assay [2] was -5.6 (inactive); in assay [3] it was -0.325 (inactive); in assay [4], 1.13 (inactive); in assay [5], -1.05 (inactive); in assay [11], -1.33 (inactive); in assay [13] it was 2.54 (inactive). The z-score in assay [14] was 1.13 (inactive); in assay [15], -0.857 (inactive); in assay [16] it was 0.937 (inactive); in [17], -0.338; in assay [18] it was -3.62 (inactive); in [19] it was -1.2 (inactive). Besides, in assay [20], the z-score is -1.72.

In the case of `COc1ccc(C(O)C2C=CC3C(=O)N(C)C(=O)C3N2Nc2ccccc2)cc1` (stereo not given), the composite z-score was -0.0927 in [1]; 1.41 in assay [6]; 0.195 in assay [7]; 0.271 in [8]; 0.994 in [9]; 0.011 in assay [10]. The same molecule returned a composite z-score in assay [12] of 0.211. Moreover, the z-score is -2.05 (inactive) in assay [2]; -0.371 (inactive) in [3]; -0.143 (inactive) in assay [4]; 0.459 (inactive) in [5]; -0.485 (inactive) in [11]; 0.929 (inactive) in assay [13]. In addition, the z-score is 0.865 (inactive) in assay [14]; 0.213 (inactive) in assay [15]; 0.973 (inactive) in assay [16]; -0.423 in assay [17]; -1.26 (inactive) in assay [18]; -2.67 (inactive) in assay [19]. Further, the z-score in [20] is -1.96.
